For 20 molecules, outcome and AC50 results are on record in PubChem BioAssay (EPA / NIEHS).

Calls of active or inactive are those of the source. Rule for the calls: active = hit-call score of the fitted dose curve at least 0.9, where 1 is the maximum; inactive = score below 0.9.

Common to all, as to settings: mRNA level, 48 h; actives raise or lower the signal
Read-out in assay [1]: ABC Transporter (ABCC3), ABCC3 (gene 8714)
The experiment in a line: LTEA_HepaRG_ABCC3: Life Technologies and Expression Analysis (LTEA) Assay for ABC Transporter (ABCC3) using HepaRG (AID 2283462). Summed up: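 Differentiated HepaRG liver cells receive test chemicals at eight concentrations (max 100 uM) for 48 h. Expression of ABCC3 is quantified by qRT-PCR against ACTB, GAPDH and POLR2A, and activity is fitted in both directions against the DMSO control.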

Read-out in assay [2]: ABC Transporter (ABCB11), ABCB11 (gene 8647)
As to the kind of experiment: LTEA_HepaRG_ABCB11: Life Technologies and Expression Analysis (LTEA) Assay for ABC Transporter (ABCB11) using HepaRG (AID 2283463). Summed up:
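ABCB11 transcript levels quantified by TaqMan qRT-PCR against three housekeeping genes after 48 h chemical exposure of HepaRG cultures. Concentrations up to 100 uM in half-log steps, 0.5% DMSO vehicle; both induction and suppression scored.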

Read-out in assay [3]: ABC Transporter (ABCC2), ABCC2 (gene 1244)
As to the kind of experiment: LTEA_HepaRG_ABCC2: Life Technologies and Expression Analysis (LTEA) Assay for ABC Transporter (ABCC2) using HepaRG (AID 2283464). Summed up:
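Gene expression of ABCC2 was determined by qRT-PCR in HepaRG cells exposed 48 h to chemicals (highest 100 uM, half-log dilutions). Activity was fitted in both directions relative to 0.5% DMSO vehicle.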

Read-out in assay [4]: Broad substrate specificity ATP-binding cassette transporter ABCG2 (Homo sapiens) (UniProt Q9UNQ0)
As to the kind of experiment: LTEA_HepaRG_ABCG2: Life Technologies and Expression Analysis (LTEA) Assay for ABC Transporter (ABCG2) using HepaRG (AID 2283465). The essentials: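 ABCG2 transcript was quantified by TaqMan qRT-PCR against three housekeeping genes in HepaRG cells. Cells were treated in duplicate for 48 h across an 8-point half-log series up to 100 uM, with 0.5% DMSO vehicle. Gain or loss versus DMSO was fit.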

Read-out in assay [5]: ATP-citrate lyase (ACLY), ACLY (gene 47)
As to the kind of experiment: LTEA_HepaRG_ACLY: Life Technologies and Expression Analysis (LTEA) Assay for ATP-citrate lyase (ACLY) using HepaRG (AID 2283466). Summed up: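 ACLY mRNA quantified by qRT-PCR on Fluidigm arrays against three housekeeping genes, after 48 h chemical treatment of HepaRG cells (top concentration 100 uM, half-log steps, 0.5% DMSO vehicle). Up- or down-regulation fitted relative to DMSO.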

Read-out in assay [6]: Peroxisomal acyl-coenzyme A oxidase 1 (ACOX1) gene, ACOX1 (gene 51)
The experiment in a line: LTEA_HepaRG_ACOX1: Life Technologies and Expression Analysis (LTEA) Assay for Peroxisomal acyl-coenzyme A oxidase 1 (ACOX1) gene using HepaRG (AID 2283467). The essentials: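 ACOX1 transcript levels were quantified by TaqMan qRT-PCR against three housekeeping genes after 48 h chemical exposure of differentiated human HepaRG cells. Exposure used eight half-log steps topping at 100 uM, 0.5% DMSO vehicle, in duplicate. Bidirectional curve fits were made relative to DMSO.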

Read-out in assay [7]: Alkaline Phosphatase, Placental (ALPP) gene, ALPP (gene 250)
As to the kind of experiment: LTEA_HepaRG_ALPP: Life Technologies and Expression Analysis (LTEA) Assay for Alkaline Phosphatase, Placental (ALPP) gene using HepaRG (AID 2283468).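 For AC50: ALPP transcript by TaqMan qRT-PCR normalized to ACTB GAPDH and POLR2A.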 Summed up: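 Expression of ALPP was quantified by qRT-PCR against three housekeeping genes in human HepaRG cultures treated for 48 h with an eight-point concentration series up to 100 uM. Activity in either direction was fitted relative to 0.5% DMSO.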

Read-out in assay [8]: Bcl-2 (BAD) gene, BAD (gene 572)
As to the kind of experiment: LTEA_HepaRG_BAD: Life Technologies and Expression Analysis (LTEA) Assay for Bcl-2 (BAD) gene using HepaRG (AID 2283469). The essentials:
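Read-out: qRT-PCR of BAD mRNA, normalized to three housekeeping genes. Human HepaRG cultures got 48 h chemical exposure in 0.5% DMSO, duplicate eight-point half-log series topping at 100 uM. Gain or loss of signal fitted versus DMSO vehicle.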

Read-out in assay [9]: growth arrest and DNA damage 45 (GADD45B), GADD45B (gene 4616)
As to the kind of experiment: LTEA_HepaRG_GADD45B: Life Technologies and Expression Analysis (LTEA) Assay for growth arrest and DNA damage 45 (GADD45B) using HepaRG (AID 2283461). Summed up:
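Values are bidirectional concentration-response fits against 0.5% DMSO controls. Underlying data: qRT-PCR mRNA levels in human HepaRG liver cells treated 48 h in serum-free induction medium, eight concentrations topping at 100 uM.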

By AC50 is commonly meant the midpoint of the concentration-response curve, whichever way the signal moves.

Broad substrate specificity ATP-binding cassette transporter ABCG2 (Homo sapiens), sequence (Q9UNQ0 whole entry, looked up): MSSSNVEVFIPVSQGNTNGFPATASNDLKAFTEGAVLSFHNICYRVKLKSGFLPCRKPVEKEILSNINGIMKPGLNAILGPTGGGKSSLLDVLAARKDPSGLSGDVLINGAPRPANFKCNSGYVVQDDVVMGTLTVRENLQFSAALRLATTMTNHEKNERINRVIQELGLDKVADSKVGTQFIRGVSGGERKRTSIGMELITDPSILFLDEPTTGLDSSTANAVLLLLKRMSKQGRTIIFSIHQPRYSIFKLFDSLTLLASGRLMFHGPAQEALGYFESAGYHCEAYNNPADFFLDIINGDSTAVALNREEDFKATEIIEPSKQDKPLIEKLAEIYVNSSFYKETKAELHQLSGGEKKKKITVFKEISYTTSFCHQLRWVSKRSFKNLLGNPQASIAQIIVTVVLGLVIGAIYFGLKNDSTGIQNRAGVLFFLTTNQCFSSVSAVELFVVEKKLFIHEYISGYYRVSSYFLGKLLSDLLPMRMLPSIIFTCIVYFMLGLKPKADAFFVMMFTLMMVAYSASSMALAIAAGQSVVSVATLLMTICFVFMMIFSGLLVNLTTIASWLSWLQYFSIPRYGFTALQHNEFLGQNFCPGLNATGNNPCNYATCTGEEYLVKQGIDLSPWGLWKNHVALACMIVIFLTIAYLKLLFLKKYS

Turning to `COC(=O)N(C(=O)N1CO[C@@]2(C(=O)OC)Cc3cc(Cl)ccc3C2=N1)c1ccc(OC(F)(F)F)cc1`, the molecule was called inactive in assay [1], in assay [3], in assay [4], in [5], in assay [7] and in assay [8]. Besides, the AC50 in assay [2] and in [6] was 40 µM (active) throughout.
`COC(=O)NS(=O)(=O)c1ccc(N)cc1`: the molecule was called inactive in assay [1], in [2], in assay [3], in assay [4], in assay [5] and in assay [6]. Moreover, the molecule was called inactive in assay [7] and in assay [8].
Regarding `CCC(C)n1c(=O)[nH]c(C)c(Br)c1=O` (stereo not drawn), the call in [1], in assay [3], in assay [4], in assay [5], in assay [7] and in assay [8] was inactive. The AC50 was 30 µM (active) in assay [2] and 21.6 µM (active) in [6].
`COP(=S)(OC)Oc1ccc([N+](=O)[O-])c(C)c1`: the molecule was called inactive in [1], in assay [2], in assay [3], in assay [4], in assay [5] and in assay [6]. In addition, the result in assay [7] and in assay [8] was inactive.
In the case of `CS(=O)(=O)c1cc(C(F)(F)F)ccc1C(=O)c1cnoc1C1CC1`, the molecule was called inactive in [9], in assay [1], in assay [2], in [3], in [4] and in assay [5]. In addition, the outcome in assay [6], in assay [7] and in assay [8] was inactive.
In the case of `O=P(O)(O)CCCl`, the call in assay [1], in assay [2], in assay [3], in assay [4], in assay [5] and in [6] was inactive. Moreover, the molecule was classed as inactive in assay [7] and in [8].
`COP(=O)(OC)O/C(C)=C/C(=O)N(C)C`: the call in assay [9], in [1], in [3], in [4], in assay [5] and in [6] was inactive. The result in [7] and in assay [8] was inactive. Further, in assay [2], the AC50 is 11 µM (active).
As to `CO/N=C(/C1=NOCCO1)c1ccccc1Oc1ncnc(Oc2ccccc2Cl)c1F`, the AC50 in assay [9] is 29.7 µM (active); in assay [1], 6.69 µM (active); in [2] it was 29.2 µM (active); in assay [3], 50 µM (active); in assay [4], 8.72 µM (active); in assay [5], 12.5 µM (active). For the same molecule, the AC50 was 15.4 µM (active) in [6] and 5.39 µM (active) in assay [7]. For the same molecule, the outcome in assay [8] was inactive.
On to `Cn1c(-c2ccccc2)cc(-c2ccccc2)[n+]1C`, for which the AC50 in [1] was 2.67 µM (active); in assay [2], 24.4 µM (active); in [3], 62.6 µM (active); in [6], 21.2 µM (active); in assay [7], 50 µM (active). The molecule was called inactive in [4], in [5] and in [8].
As for `OC(c1ccc(Cl)cc1)(c1ccc(Cl)cc1)C(Cl)(Cl)Cl`, the molecule was called inactive in assay [1], in assay [3], in assay [5] and in assay [7]. The AC50 in [2] is 72.4 µM (active); in assay [4], 50 µM (active); in [6], 50 µM (active); in assay [8] it was 70.1 µM (active).
For the molecule `CCCCOCN(C(=O)CCl)c1c(CC)cccc1CC`, the molecule was classed as inactive in assay [1], in assay [2], in [3], in [4], in [5] and in [6]. In addition, the outcome in assay [7] and in [8] was inactive.
With `CC(C)Oc1cccc(NC(=O)c2ccccc2C(F)(F)F)c1`, the outcome in [1], in [2], in [3], in assay [4], in [5] and in assay [6] was inactive. In addition, the molecule was called inactive in assay [7] and in assay [8].
In the case of `N#CN=C1SCCN1Cc1ccc(Cl)nc1`, the outcome in assay [1], in assay [2], in assay [3], in assay [4], in assay [5] and in assay [6] was inactive. The outcome in [7] and in assay [8] was inactive.
`COCC(=O)N(c1c(C)cccc1C)C(C)C(=O)OC` (stereo not drawn): the result in [9], in [1], in assay [2], in assay [3], in assay [4] and in [5] was inactive. Further, the result in assay [6], in [7] and in [8] was inactive.
On to `C=C(C)CN(CC)c1c([N+](=O)[O-])cc(C(F)(F)F)cc1[N+](=O)[O-]`, for which the outcome in [1], in assay [2], in [3], in [4], in [5] and in assay [6] was inactive. In addition, the result in assay [7] and in assay [8] was inactive.
For `Cc1nc(N(C)C)nc(OC(=O)N(C)C)c1C`, the result in assay [1], in [2], in assay [3], in [4], in [5] and in [6] was inactive. In addition, the molecule was called inactive in assay [7] and in assay [8].
Turning to `Cc1cc(C)nc(Nc2ccccc2)n1`, the result in assay [1], in assay [2], in assay [3], in [4], in [5] and in [6] was inactive. Moreover, the outcome in [7] and in [8] was inactive.
As for `COc1cc(Cl)c(OC)cc1Cl`, the molecule was classed as inactive in assay [1], in [2], in assay [4], in [5], in [6] and in assay [7]. The molecule was called inactive in assay [8].
With `COc1ccc(-c2ccccc2)cc1NNC(=O)OC(C)C`, the molecule was called inactive in assay [1], in assay [2], in assay [3], in [4], in [5] and in assay [6]. Further, the call in assay [7] and in assay [8] was inactive.
For `Nc1c(Cl)c(Cl)nc(C(=O)O)c1Cl`, the molecule was called inactive in assay [1], in assay [2], in [3], in assay [4], in [5] and in [6]. The molecule was classed as inactive in assay [7] and in assay [8].
